# Reference: ChEMBL document CHEMBL3988442, “University of Dundee, Small-Polar-MMV Screening Library” (2021)
# For some assays here: Measured potencies and affinities stand elsewhere.
# Legend:
# Set-up in all cases: scale not given: direction of the effect not stated beside the values
# [1] = biological target: Protein translocase subunit SecA (Escherichia coli (strain K12)) (UniProt P10408); experiment: Assay to Identify E. coli SecA ATPase Inhibitors; assay type: functional; details: 30 µM
# [2] = biological target: T1, Ubiquitin-activating enzyme e1, putative (Leishmania donovani (strain BPK282A1)) (UniProt E9BSI1); experiment: Leishmania donovani Ubiquitin Activating Enzyme (LdE1); assay type: functional; details: 30 µM
# T1 sequence (whole entry): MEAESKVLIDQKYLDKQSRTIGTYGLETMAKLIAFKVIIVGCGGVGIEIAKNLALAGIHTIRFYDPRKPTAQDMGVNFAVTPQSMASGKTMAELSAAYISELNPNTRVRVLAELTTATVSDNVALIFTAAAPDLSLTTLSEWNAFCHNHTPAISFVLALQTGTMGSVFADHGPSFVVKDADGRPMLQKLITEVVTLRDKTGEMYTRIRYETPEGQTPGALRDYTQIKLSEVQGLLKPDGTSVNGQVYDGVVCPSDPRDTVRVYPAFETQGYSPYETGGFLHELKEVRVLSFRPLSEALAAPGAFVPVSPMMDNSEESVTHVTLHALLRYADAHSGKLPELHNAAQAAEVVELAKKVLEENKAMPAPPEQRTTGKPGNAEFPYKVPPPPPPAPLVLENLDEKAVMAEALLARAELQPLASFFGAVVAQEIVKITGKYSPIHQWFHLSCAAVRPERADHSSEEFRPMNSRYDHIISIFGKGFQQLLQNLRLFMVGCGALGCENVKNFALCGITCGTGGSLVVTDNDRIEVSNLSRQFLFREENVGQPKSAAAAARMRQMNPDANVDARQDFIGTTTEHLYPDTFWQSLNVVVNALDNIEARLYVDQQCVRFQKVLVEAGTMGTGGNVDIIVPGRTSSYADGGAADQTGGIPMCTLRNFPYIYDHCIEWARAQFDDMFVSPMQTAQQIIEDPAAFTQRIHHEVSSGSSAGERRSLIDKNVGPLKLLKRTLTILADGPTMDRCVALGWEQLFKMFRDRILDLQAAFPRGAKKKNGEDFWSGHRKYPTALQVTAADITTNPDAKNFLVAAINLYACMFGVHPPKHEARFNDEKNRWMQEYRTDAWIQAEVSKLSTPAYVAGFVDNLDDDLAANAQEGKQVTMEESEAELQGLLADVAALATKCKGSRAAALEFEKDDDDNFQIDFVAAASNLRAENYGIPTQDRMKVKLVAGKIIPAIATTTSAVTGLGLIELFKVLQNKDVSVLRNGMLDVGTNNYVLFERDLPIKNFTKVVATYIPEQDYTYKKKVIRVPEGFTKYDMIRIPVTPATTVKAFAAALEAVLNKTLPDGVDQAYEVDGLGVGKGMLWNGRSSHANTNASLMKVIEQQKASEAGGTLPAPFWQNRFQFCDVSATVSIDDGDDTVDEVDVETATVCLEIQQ
# [3] = biological target: AMP-activated protein kinase, AMPK (Homo sapiens) (UniProt P54646+O43741+P54619+Q9UGJ0+Q9Y478+Q13131+Q9UGI9); experiment: AMP-dependent Kinase enzyme assay. An in vitro enzyme assay that detects ADP turnover that is directly proportional to AMPK activity. This uses naive AMPK that is activated during the assay with MK-8722; assay type: functional; details: 30 µM
# [4] = biological target: Sialic acid-binding Ig-like lectin 9 (Homo sapiens) (UniProt Q9Y336); experiment: Hs-Siglec9 ALPHAscreen SOP 20170721; details: 10 µM
# Trypanosoma cruzi = experiment: Trypanosoma cruzi phosphomannomutase and mannose-1-phosphate guanylyltransferase assay; assay type: functional; details: 10 µM
# [5] = biological target: T2, Arginase-2, mitochondrial (Homo sapiens) (UniProt P78540); experiment: in vitro enzyme assay to detect the production of urea directly proportional to the activity of Arginase II; assay type: functional; details: 33.3 µM; further: in the data most compounds retested in dose-response had high values
# T2 sequence (whole entry): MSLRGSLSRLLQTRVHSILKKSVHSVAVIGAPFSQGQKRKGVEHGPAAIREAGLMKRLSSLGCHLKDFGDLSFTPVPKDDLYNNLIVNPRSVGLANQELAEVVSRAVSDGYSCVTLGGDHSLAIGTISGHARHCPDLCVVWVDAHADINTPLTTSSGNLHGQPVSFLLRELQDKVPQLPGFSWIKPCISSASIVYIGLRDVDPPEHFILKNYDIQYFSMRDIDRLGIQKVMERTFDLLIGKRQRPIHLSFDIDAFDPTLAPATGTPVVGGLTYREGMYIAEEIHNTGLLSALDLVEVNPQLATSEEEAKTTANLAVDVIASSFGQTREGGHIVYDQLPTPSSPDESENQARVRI
# [6] = biological target: T3, Proteasome subunit beta (Trypanosoma cruzi) (UniProt O96673); experiment: Trypanosoma cruzi proteasome chymotrypsin-like activity (TcProtChymo) assay.; further: in the data most compounds retested in dose-response had high values; assay type: functional; details: 9.37 µM
# T3 sequence (whole entry): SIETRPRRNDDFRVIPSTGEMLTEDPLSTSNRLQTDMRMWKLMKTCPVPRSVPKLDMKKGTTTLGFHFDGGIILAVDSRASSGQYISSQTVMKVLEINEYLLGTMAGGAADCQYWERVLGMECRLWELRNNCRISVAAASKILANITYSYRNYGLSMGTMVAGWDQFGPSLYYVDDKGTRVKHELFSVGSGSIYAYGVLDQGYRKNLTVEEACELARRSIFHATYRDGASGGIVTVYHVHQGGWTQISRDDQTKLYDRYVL
# Homo sapiens = species on record: Homo sapiens; experiment: To identify inhibition of the IFN signalling (Jak-Stat) pathway via expression of an eGFP reporter gene under the control of an IFN-stimulated response element (ISRE) containing MxA promoter.; assay type: functional; details: 30 µM
# [7] = biological target: T4, Tyrosyl-tRNA synthetase, putative (Trypanosoma cruzi (strain CL Brener)) (UniProt Q4DSP6); experiment: Trypanosoma cruzi tyrosyl tRNA synthetase (TcYRS) _High Tyrosine SOP; assay type: functional; details: 30 µM; further: in the data most compounds retested in dose-response had high values
# T4 sequence (whole entry): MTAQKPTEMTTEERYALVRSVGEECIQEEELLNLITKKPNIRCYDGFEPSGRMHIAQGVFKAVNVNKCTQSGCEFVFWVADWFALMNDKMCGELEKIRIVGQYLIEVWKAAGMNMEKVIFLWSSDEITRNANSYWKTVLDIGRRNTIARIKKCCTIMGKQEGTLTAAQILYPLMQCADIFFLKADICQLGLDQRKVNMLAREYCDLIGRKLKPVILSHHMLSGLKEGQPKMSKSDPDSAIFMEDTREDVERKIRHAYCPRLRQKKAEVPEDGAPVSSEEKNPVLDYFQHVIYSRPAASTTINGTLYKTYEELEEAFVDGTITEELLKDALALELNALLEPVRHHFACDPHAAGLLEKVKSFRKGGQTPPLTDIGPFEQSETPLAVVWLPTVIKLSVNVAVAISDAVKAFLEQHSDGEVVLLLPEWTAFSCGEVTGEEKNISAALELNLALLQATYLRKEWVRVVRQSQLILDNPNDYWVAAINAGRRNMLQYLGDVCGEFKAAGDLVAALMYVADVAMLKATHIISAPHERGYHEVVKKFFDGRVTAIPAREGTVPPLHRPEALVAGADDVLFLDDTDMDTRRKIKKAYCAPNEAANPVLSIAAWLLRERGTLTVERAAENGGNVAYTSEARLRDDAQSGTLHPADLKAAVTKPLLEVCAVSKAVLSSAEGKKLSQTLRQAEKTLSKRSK
# [8] = biological target: T4, Tyrosyl-tRNA synthetase, putative (Trypanosoma cruzi (strain CL Brener)); experiment: Trypanosoma cruzi tyrosyl tRNA synthetase (TcYRS) SOP; assay type: functional; details: 30 µM
# [9] = biological target: Chromo domain-containing protein 1 (Saccharomyces cerevisiae (strain ATCC 204508 / S288c) (Baker's yeast)) (UniProt P32657); experiment: ScCHD-1 Enzyme Inhibition Assay; assay type: functional; details: 30 µM; further: in the data most compounds retested in dose-response had high values
# Sequence of Chromo domain-containing protein 1 (Saccharomyces cerevisiae (strain ATCC 204508 / S288c) (Baker's yeast)) (P32657 whole entry, the tested form may be a part): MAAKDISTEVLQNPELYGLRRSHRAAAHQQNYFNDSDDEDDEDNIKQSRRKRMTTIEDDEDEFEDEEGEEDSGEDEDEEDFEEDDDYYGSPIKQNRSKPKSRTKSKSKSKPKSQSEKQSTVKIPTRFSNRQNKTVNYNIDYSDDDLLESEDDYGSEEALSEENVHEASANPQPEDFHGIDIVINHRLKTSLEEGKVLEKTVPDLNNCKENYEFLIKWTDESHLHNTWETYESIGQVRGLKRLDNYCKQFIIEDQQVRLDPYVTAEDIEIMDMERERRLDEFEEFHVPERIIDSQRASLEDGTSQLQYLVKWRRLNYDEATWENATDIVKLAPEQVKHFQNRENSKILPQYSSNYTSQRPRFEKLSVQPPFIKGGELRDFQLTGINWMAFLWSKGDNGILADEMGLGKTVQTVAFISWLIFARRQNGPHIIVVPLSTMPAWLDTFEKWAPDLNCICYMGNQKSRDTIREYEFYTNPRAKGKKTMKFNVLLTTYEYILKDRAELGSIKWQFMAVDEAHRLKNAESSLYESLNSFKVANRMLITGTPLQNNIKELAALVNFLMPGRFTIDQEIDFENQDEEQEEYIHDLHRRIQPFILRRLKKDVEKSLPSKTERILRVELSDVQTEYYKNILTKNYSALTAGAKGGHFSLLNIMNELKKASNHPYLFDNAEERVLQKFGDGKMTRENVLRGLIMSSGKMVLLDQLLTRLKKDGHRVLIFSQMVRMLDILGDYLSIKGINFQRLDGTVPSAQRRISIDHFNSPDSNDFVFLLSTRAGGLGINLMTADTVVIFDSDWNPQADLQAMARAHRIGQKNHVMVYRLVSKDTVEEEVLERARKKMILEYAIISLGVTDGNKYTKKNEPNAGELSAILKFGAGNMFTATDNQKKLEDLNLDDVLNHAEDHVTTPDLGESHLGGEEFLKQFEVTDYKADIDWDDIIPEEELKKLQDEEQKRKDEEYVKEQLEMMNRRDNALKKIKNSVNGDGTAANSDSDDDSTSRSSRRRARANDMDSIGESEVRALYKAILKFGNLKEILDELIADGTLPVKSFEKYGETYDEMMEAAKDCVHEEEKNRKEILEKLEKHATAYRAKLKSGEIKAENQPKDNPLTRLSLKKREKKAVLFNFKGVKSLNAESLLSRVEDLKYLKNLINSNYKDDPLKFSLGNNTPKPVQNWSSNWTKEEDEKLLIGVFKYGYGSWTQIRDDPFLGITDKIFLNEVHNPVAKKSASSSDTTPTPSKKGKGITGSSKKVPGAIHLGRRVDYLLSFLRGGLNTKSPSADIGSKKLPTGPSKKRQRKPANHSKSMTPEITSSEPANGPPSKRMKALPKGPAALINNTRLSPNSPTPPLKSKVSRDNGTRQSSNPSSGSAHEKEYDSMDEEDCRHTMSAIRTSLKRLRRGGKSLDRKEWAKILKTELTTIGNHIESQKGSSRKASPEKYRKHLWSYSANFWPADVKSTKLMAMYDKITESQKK
# Sequence of Sialic acid-binding Ig-like lectin 9 (Homo sapiens) (Q9Y336 whole entry): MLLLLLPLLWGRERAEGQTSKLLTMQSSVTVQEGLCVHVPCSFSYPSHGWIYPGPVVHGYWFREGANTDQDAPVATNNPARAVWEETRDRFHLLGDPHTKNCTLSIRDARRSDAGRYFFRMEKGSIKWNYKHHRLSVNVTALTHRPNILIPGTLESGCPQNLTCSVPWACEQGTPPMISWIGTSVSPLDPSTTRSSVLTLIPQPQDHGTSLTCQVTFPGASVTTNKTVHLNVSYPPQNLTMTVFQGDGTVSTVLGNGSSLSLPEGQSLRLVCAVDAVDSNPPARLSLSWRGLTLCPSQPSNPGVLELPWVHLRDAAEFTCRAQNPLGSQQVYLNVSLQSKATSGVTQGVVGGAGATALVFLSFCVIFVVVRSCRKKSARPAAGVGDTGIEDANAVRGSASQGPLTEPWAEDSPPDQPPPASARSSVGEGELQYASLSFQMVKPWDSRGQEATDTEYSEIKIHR
# Sequence of Protein translocase subunit SecA (Escherichia coli (strain K12)) (P10408 whole entry): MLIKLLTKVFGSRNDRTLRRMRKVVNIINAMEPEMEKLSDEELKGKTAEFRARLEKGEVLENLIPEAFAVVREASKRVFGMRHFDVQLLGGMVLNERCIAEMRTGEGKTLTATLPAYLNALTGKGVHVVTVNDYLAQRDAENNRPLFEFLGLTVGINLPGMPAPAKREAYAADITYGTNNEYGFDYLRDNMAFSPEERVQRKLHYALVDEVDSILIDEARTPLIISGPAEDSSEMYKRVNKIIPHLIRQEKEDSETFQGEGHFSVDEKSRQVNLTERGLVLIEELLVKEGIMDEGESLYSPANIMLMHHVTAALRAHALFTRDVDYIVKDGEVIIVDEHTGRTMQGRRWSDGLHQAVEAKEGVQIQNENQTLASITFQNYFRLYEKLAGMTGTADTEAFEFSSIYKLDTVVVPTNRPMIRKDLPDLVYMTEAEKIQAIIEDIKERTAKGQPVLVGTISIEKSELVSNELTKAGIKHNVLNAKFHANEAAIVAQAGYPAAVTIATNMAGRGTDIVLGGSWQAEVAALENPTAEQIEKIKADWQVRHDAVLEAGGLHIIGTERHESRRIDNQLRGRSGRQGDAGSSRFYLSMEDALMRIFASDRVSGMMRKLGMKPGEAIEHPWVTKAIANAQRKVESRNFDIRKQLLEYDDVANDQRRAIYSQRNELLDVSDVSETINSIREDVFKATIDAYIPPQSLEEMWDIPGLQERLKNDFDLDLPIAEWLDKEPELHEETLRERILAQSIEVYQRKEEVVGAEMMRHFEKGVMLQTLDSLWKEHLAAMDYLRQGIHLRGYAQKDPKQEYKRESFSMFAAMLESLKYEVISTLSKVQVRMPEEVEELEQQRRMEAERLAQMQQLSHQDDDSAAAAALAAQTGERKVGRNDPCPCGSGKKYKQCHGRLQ
Structure (SMILES),Percent Effect [1] [%],Percent Effect [2] [%],Percent Effect [3] [%],Percent Effect [4] [%],Percent Effect (Trypanosoma cruzi) [%],Percent Effect [5] [%],Percent Effect [6] [%],Percent Effect (Homo sapiens) [%],Percent Effect [7] [%],Percent Effect [8] [%],Percent Effect [9] [%]
Cc1noc(C)c1CCC(=O)NC(C)c1nnc2n1CCC2 (configuration not stated),-2.15,16.2,5.84,17.7,6.35,5.71,5.24,3.14,2.15,13.6,-4.65
Cn1ccnc1COc1ccc(CN2CCN(CCO)CC2)cc1,-4.05,20.8,-12.5,-0.317,-3.18,-3.2,5.07,29.4,10.7,2.44,-9.14
Cc1nc(C)n(CC2CCCN2CCOc2ccc(C#N)cc2)n1 (configuration not stated),-3.7,2.53,-2.42,10.4,7.27,1.9,1.06,17.9,6.4,11.4,-5.17
CCn1nc(C)c2nc(C(C)C)nc(NCCOC)c21,-4.55,6.67,7.63,3.6,2.36,-4.4,15.5,19.2,5.29,12.8,-9.33
Cn1cccc1C(=O)NCc1cnc2n1CCN(C(=O)N1CCCC1)C2,-5.97,16,-1.93,4.39,6.18,-45,7.86,3.79,2.08,12.5,-6.82
COc1cc(C(=O)NS(=O)(=O)c2cccc(C#N)c2)cc(Cl)c1OC,-2.08,-5.41,2.84,4.53,3.44,3.51,1.79,-7.05,-6.93,-1.22,6.51
CC(=O)N1CCC(c2cncc(Oc3ccccc3)n2)CC1,-10,0,9.22,-2.36,-4.33,-1.17,8.19,14,-1.06,3.85,-3.75
Cc1nc(NCCc2ccc(Cl)cc2)cc(C(=O)N2CCCCC2)n1,-1.97,7.79,7.85,-0.26,-8.16,-16.6,22.6,10.8,0,1.24,-2.69
COCCn1cc(C(=O)N2CCCC2c2cccc(F)c2)ccc1=O (configuration not stated),1.54,-5.41,-0.655,0.523,-2.7,2.38,7.07,-0.304,-2.65,-56.1,-2.35
CCN(CC)C(=O)c1nnc2ccc(N3CCOCC3)cc2n1,-7.46,9.33,-17.9,3.43,7.27,-7.57,14.1,11.4,3.17,12.8,-14.1
Cn1cnc2c1C(COCc1ccccc1)N(Cc1ccncc1)CC2 (configuration not stated),-1.94,2.67,-0.486,11.9,-1.16,-25.6,7.69,-15.2,3.12,10,-6.37
CN(Cc1ccon1)C(=O)C1CC(=O)N(Cc2ccncc2)C1 (configuration not stated),-6.1,5.41,-1.61,13.8,-0.684,0.248,2.66,14.7,5.38,8.64,-4.6
CNCC(=O)N1CCC(c2ccnc(Nc3ccc(C)cn3)n2)C1 (configuration not stated),-7.25,17.6,1.51,1.04,2.37,-4.87,17.9,-13.7,8.6,19.5,-16.1
Cc1cc(CN(C)C(=O)NC2CCS(=O)(=O)C2)no1 (configuration not stated),-1.09,13,-2.73,-9.19,6.37,6.11,11.2,6.33,4.76,18.8,-18.4
Cc1ccc(S(=O)(=O)N2C[C@@H]3C[C@@H](NC(=O)C(C)(C)C)[C@@H]3C2)cc1,-5.99,14.9,5.25,4.69,2.77,-3.48,12.3,2.6,3.23,9.09,-22.4
CNC(=O)[C@H]1C[C@@H]2CN(S(=O)(=O)c3ccccc3)C[C@@H]2N1C,-2.19,-5.2,3.6,3.49,-0.492,-13.8,1.83,6.5,2.15,-1.24,2.52
Cc1ccc(CN2CCCC3(CCN(S(=O)(=O)N(C)C)C3)C2)o1 (configuration not stated),-4.24,10.7,11.3,7.3,-2.17,3.03,13.7,9.85,7.45,19.2,-3.25
CCS(=O)(=O)N1CCC[C@]2(C(=O)N(C)C)CN(c3ncccn3)C[C@@H]2C1,2.18,10.7,3.9,3.64,0.193,-53.9,7.52,-10.8,3.12,22.5,-10.2
CSc1ccc(-c2nc(CN3CCC(NC(C)=O)C3)c(C)o2)cc1 (configuration not stated),-6.31,-5.41,0.887,-0.709,-4.25,-3.33,2.93,18.4,4.76,7.32,-1.88
Cc1cnn(CCNCc2nc(Cc3ccccc3)no2)c1,-0.787,0,-3.33,-0.739,-1.32,5.75,5.51,13.2,5.39,7.32,2.72
O=C(NCc1nnc2n1CCC2)N(Cc1ccco1)C1CC1,-0.0964,8.11,-2.14,3.8,-2.12,-2.86,20.3,14.6,3.7,12.2,-2.31
c1cncc(CN2CCc3ncnc(C4CCOC4)c3CC2)c1 (configuration not stated),1.94,21.3,13.3,-7,-4.92,2.1,7.14,15.9,5.32,6.41,-0.839
